The nature of this experiment: In vitro enzyme assay to detect hydrolysis of chlorophenol red-beta-D-[…] directly proportional to the number of Toxoplasma stably expressing beta-galactosidase. It is filed as functional, organism-based, Toxoplasma gondii. Set-up: scale not given: in the data most compounds retested in dose-response had high values.

Structures are written as SMILES. The whole screen tested about 85,000 compounds, of which about 440 (0.52%) showed an effect of 50% or more. Shown is part of a subset that was picked to be rich in strong results.

`O=C(NCC1(O)CCNC1)c1ccc(F)c(O)c1` (stereo not given): under “50 µM”, the “Percent Effect” value is -8.112%.
Same read-out and setting: the result for `CCCc1cc(C(=O)N2CCOC(C(F)(F)F)C2)no1` (stereo not given) reads -10.86%; that for `CC(NS(C)(=O)=O)C(=O)NCCCc1ccncc1` (stereo not given), 0.4518%; that for `COCc1cccc(C(=O)Nc2ccncc2)c1`, -8.978%.
In the case of `C1CCC(COCCc2noc(C3CNC3)n2)C1`, for the setting “50 µM”, the “Percent Effect” value is recorded as 57.88%.
In the case of `CC(=O)Cc1ccn(C(C)C)n1`, the “Percent Effect” value (50 µM) amounted to -14.04%.
For the compound `O=C(NCC(F)(F)F)c1ccccc1NCCCO`, the “Percent Effect” value (50 µM) is on record as 5.629%.
On to `O=C(CCn1cccn1)Nc1cncc(Br)c1O`, for which the “Percent Effect” value (50 µM) was found to be -6.766%.
On to `O=S(=O)(NC1CCCC1)C1CCOCC1`, for which the “Percent Effect” value (50 µM) amounted to 42.45%.
In the case of `CN(C(=O)CC(N)c1ccccc1)c1cccc(F)c1` (stereo not given), the “Percent Effect” value (50 µM) worked out at 3.1%.
Consider `CC(O)c1c(F)cccc1-n1cncn1` (stereo not given), for which the “Percent Effect” value (50 µM) is reported as -28.05%.
On the same count and under the same terms, the same measure for `COCCC(=O)N(C)C(C)Cc1ncccc1C` (stereo not given): -3.603%.
Regarding `Cc1oc(C(C)C)cc1C(=O)N1CCN(c2cnn(C)c(=O)c2)CC1`, the “Percent Effect” value (10 µM) was 15.5%.
As to `CN1CCN(Cc2c(-c3ccco3)[nH]c3ncccc23)CC1`, the “Percent Effect” value (10 µM) was found to be 84.72%.
With `O=C(Nc1ccc2c(c1)OCO2)N1CCOCC1`, the “Percent Effect” value (50 µM) was -3.838%.
The same measure, in the same setting: the result for `COc1cccc(NC(=O)CN2CCCNCC2)c1` reads -7.679%.
For the compound `COC(=O)CC(NC(=O)c1cc(C)n[nH]1)C1CC1` (stereo not given), the “Percent Effect” value (50 µM) is reported as 5.421%.
As to `Fc1ccc(CN2CCn3cc(Cn4cccn4)nc3C2)cc1.O=C(O)C(F)(F)F`, where the note is “10 µM”, the “Percent Effect” value is 6.807%.
On to `NCc1ccc(CO)cc1`, for which the “Percent Effect” value (50 µM) is recorded as 0.7244%.
As to `Cc1cc(C(=O)Nc2ccnc(C)c2Cl)cc(O)n1`, where the note is “50 µM”, the “Percent Effect” value came to 12.01%.
On to `CCN(CC)CCNC(=O)c1ccc(-n2ccc3ccccc32)s1`, for which the “Percent Effect” value (10 µM) is 63.07%.
For the compound `COc1c(C(=O)N2CCOCC2)cnc2c1c(C)nn2C`, under “10 µM”, the “Percent Effect” value turned out to be -14.92%.
As for `Cc1cc(Br)cc(C(=O)NC2(C(N)=O)CC2)c1`, the “Percent Effect” value (50 µM) was determined as 10.26%.
Take `CCOc1ccc2ccccc2c1CNCC1CCS(=O)(=O)C1.Cl` (stereo not given): under “10 µM”, the “Percent Effect” value was -7.781%.
For `Cc1c(NC(=O)c2cccc(Br)c2)c(C(=O)N(C)C)nn1C`, for the setting “10 µM”, the “Percent Effect” value is reported as 13.13%.
For `CCCn1c(N2CCCC(C)C2)nc2c(C)nn(C)c2c1=O` (stereo not given), the “Percent Effect” value (10 µM) stood at 58.79%.
On the same count and under the same terms, the result for `CCNc1nc(-c2cccnc2)c(-c2ccnc(NCCO)n2)s1` reads 32.17%.
Turning to `O=C(Nc1ccccn1)N1CCCN(C2CC2)CC1`, the “Percent Effect” value (50 µM) is 3.024%.
Turning to `COCCNc1nnc(-c2cnc(C)cn2)s1`, the “Percent Effect” value (10 µM) came to -7.364%.
Regarding `c1ccc(-c2ncn(CCCN3CCOCC3)c2-c2ccncc2)cc1`, the “Percent Effect” value (10 µM) is on record as 36.16%.
The same measure, in the same setting: the result for `O=C(c1ccc2c(c1)OCO2)N1CCCC(n2cccn2)C1` (stereo not given) reads 8.443%; that for `Cc1[nH]c2ccccc2c1-c1ccnc(N[C@H](CO)CC(C)C)n1`, 53.1%.
On to `CC(c1cccnc1)N(C)C(=O)c1ccccc1C#N` (stereo not given), for which the “Percent Effect” value (50 µM) was found to be -2.098%.
On the same count and under the same terms, the same measure for `CCC(C(=O)Nc1ccc(C)cc1)N(C)C` (stereo not given): -1.57%.
The same measure, in the same setting: the same measure for `CCOCC(=O)N(Cc1ccc(O)c(OC)c1)C1CC1`: -4.406%.
Turning to `COc1ccc(N2Cc3nc(N)ncc3C2=O)cc1Cl`, the “Percent Effect” value (10 µM) came out at -32.44%.
Take `CCC(N)c1cnn(CC)c1` (stereo not given): the “Percent Effect” value (50 µM) worked out at -19.44%.
On to `O[C@@H]1CN(c2cnc3ccccc3n2)CC[C@H]1c1ccc2c(c1)OCO2`, for which the “Percent Effect” value (10 µM) was determined as 20.57%.
For `CC(C)NC(=O)C1CN(C(=O)CCc2ccccc2)CC12CCOCC2` (stereo not given), for the setting “10 µM”, the “Percent Effect” value turned out to be 56.76%.
As for `COc1ccccc1C1(CNc2snc(Cl)c2C#N)CCOCC1`, for the setting “10 µM”, the “Percent Effect” value is recorded as -0.2674%.
In the case of `O=C1NCCOc2ccc(Br)cc21`, the “Percent Effect” value (50 µM) is -18.86%.
Take `Cc1cc(F)cc(NC(=O)NC[C@@H]2CCCN2)c1`: the “Percent Effect” value (50 µM) was 21.68%.
In the case of `NC(=O)C[C@H](N)c1ccccc1`, the “Percent Effect” value (50 µM) is on record as 8.251%.
Turning to `O=C(NCc1csc(N2CCCC2)n1)C1CNCCO1` (stereo not given), the “Percent Effect” value (50 µM) is 26.16%.
For `CN(C)c1ccc(NC(=O)CCc2cccnc2)cn1`, the “Percent Effect” value (50 µM) is on record as -6.854%.
Turning to `CC(O)C(=O)Nc1ccc(Cl)c(OC(F)F)c1` (stereo not given), the “Percent Effect” value (50 µM) is given as -7.05%.
Consider `CC1CCCN(Cn2nccc2-c2cccnc2)C1` (stereo not given), for which the “Percent Effect” value (50 µM) is given as 7.827%.
Still for that read-out and setting: the same measure for `CNCC(=O)Nc1cc(Cl)ccc1OC`: -3.261%; for `CC(C)n1ccc(CN2C(=O)CC(C)(C)C2=O)n1`: 66.84%; for `CN(C)c1ncccc1N`: 1.469%.
Regarding `CN(Cc1ccccc1)C1(C(=O)O)Cc2ccccc2C1`, the “Percent Effect” value (10 µM) is -0.5507%.
For `OC1CCN(Cc2c(-c3ccco3)[nH]c3ncccc23)CC1`, the “Percent Effect” value (10 µM) is listed as -9.681%.
On the same count and under the same terms, the same measure for `N#Cc1c(Cl)nsc1NCC1(c2ccccc2)CCC1`: 79.2%.
Turning to `CCOC(=O)NCCC(=O)N1CCCCCC1`, the “Percent Effect” value (50 µM) is reported as 12.12%.
In the case of `CCC(Nc1cccc(OCC(F)(F)F)c1)C(N)=O` (stereo not given), where the note is “50 µM”, the “Percent Effect” value was determined as -6.008%.
As to `Cc1nc(-n2nc(C3CC3)cc2NC(=O)C(C)C)[nH]c(=O)c1C`, the “Percent Effect” value (10 µM) is listed as 79.17%.
For the compound `Cc1nc2ccc(C(=O)N3CC(O)C3)cc2nc1C`, the “Percent Effect” value (50 µM) is -4.584%.
The same measure, in the same setting: the result for `N#Cc1ccc(C2NC(=O)c3cccnc3N2)cc1` (stereo not given) reads 98.73%; that for `COc1ncccc1-c1cccc(C#N)n1`, 5.499%.
Still for that read-out and setting: the result for `N#CC1CCN(C(=O)c2ccc(SCCO)cc2)CC1` reads -14.8%.

Values taken from ChEMBL document CHEMBL3988442, “University of Dundee, Small-Polar-MMV Screening Library” (2021).
